# Source: the supplement of paper PMC8728848
# Only a selection was taken, and the strongest signals are over-represented in it overall.
# B1: Cohesin-mDC-ASGPR (Macaca mulatta) (protein)
# chain: LDITSHHHHHHDDLDAVRIKVDTVNAKPGDTVRIPVRFSGIPSKGIANCDFVYSYDPNVLEIIEIEPGDIIVDPNPDKSFDTAVYPDRKIIVFLFAEDSGTGAYAITKDGVFATIVAKVKEGAPNGLSVIKFVEVGGFANNDLVEQKTQFFDGGVNVGDTTEPATPTTPVTTPTTTDDLDAASSQNSKFQRDLVTLRTDFSNFTSNTVAEIQALTSQGSSVEEMIASLKAEVEVIKQEQQAVHSEMLLRVQRLMQDLNKLTCQVATLKNNASTERTCCPVNWVEHQDSCYWFSRSGMPWAEAEKHCQLENAHLVVINSREEQNFVQEHLSFAYTWMGLSDREGAWKWVDGTDYETGFQNWKPGQPDDWQGHGLGGGEDCAHFHPDGRWNDDVCQRPYYWVCEAGLTQASQESH
# Tests used:
# Assay in all cases: glycan array binding signal (z-score within array); higher = stronger binding
# Settings in all cases: glycan notation: IUPAC condensed, linker removed
# [1] = biological target: Fuc(a1-2)Gal(b1-3)GalNAc(a1-3)[Fuc(a1-2)]Gal(b1-4)Glc
# Outline: (§1)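 The binding signal is a Z-score computed within each array and averaged over linkers. Arrays of the same protein sequence at different concentrations or buffers were also averaged together. Data originate from 3228 arrays in the Consortium for Functional Glycomics database, kept only where the protein sequence was available.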
# [2] = biological target: Fuc(a1-2)Gal(b1-3)GalNAc(b1-3)Gal
# Outline: as §1
# [3] = biological target: Fuc(a1-2)Gal(b1-3)GlcNAc(b1-2)Man(a1-3)[Fuc(a1-2)Gal(b1-3)GlcNAc(b1-2)Man(a1-6)]Man(b1-4)GlcNAc(b1-4)[Fuc(a1-6)]GlcNAc
# Outline: as §1
# [4] = biological target: Fuc(a1-2)Gal(b1-3)GlcNAc6S
# Outline: as §1
# Fuc(a1-2)Gal(b1-4)Glc = biological target: Fuc(a1-2)Gal(b1-4)Glc
# Outline: as §1
# [5] = biological target: Fuc(a1-2)[Gal(a1-3)]Gal(b1-4)GlcNAc(b1-2)Man
# Outline: as §1
# [6] = biological target: Fuc(a1-2)[GalNAc(a1-3)]Gal(b1-3)GlcNAc(b1-6)GalNAc
# Outline: as §1
# [7] = biological target: Fuc(a1-2)[GalNAc(a1-3)]Gal(b1-4)GlcNAc(b1-6)GalNAc
# Outline: as §1
# [8] = biological target: Fuc(a1-2)[GalNAc(a1-3)]Gal(b1-4)[Fuc(a1-3)]GlcNAc
# Outline: as §1
# [9] = biological target: Fuc(a1-2)[GalNAc(a1-4)]Gal(b1-4)GlcNAc
# Outline: as §1
# [10] = biological target: Fuc(a1-3)[GalNAc(b1-4)]GlcNAc6S
# Outline: as §1
# Gal(a1-3)Gal = biological target: Gal(a1-3)Gal
# Outline: as §1
# Gal(a1-4)Gal(b1-4)GlcNAc = biological target: Gal(a1-4)Gal(b1-4)GlcNAc
# Outline: as §1
# Gal(b1-2)Gal = biological target: Gal(b1-2)Gal
# Outline: as §1
# [11] = biological target: Gal(b1-3)GlcNAc(b1-2)Man(a1-3)[Gal(b1-3)GlcNAc(b1-2)Man(a1-6)]Man(b1-4)GlcNAc(b1-4)[Fuc(a1-6)]GlcNAc
# Outline: as §1
# [12] = biological target: Gal(b1-3)GlcNAc(b1-2)[Gal(b1-3)GlcNAc(b1-6)]Man(a1-6)[Gal(b1-3)GlcNAc(b1-2)Man(a1-3)]Man(b1-4)GlcNAc(b1-4)GlcNAc
# Outline: as §1
# [13] = biological target: Gal(b1-3)GlcNAc(b1-3)Gal(b1-4)[Fuc(a1-3)]GlcNAc(b1-6)[Gal(b1-3)GlcNAc(b1-3)]Gal(b1-4)Glc
# Outline: as §1
# [14] = biological target: Gal(b1-3)[Fuc(a1-4)]GlcNAc(b1-6)GalNAc
# Outline: as §1
# [15] = biological target: Gal(b1-3)[Neu5Ac(a2-6)]GalNAc
# Outline: as §1
# [16] = biological target: Gal(b1-4)GlcNAc(b1-2)[Gal(b1-4)GlcNAc(b1-6)]Man(a1-6)[Gal(b1-4)GlcNAc(b1-2)Man(a1-3)]Man(b1-4)GlcNAc(b1-4)GlcNAc
# Outline: as §1
# [17] = biological target: Gal(b1-4)GlcNAc(b1-2)[Gal(b1-4)GlcNAc(b1-6)]Man(a1-6)[Gal(b1-4)GlcNAc(b1-2)Man(a1-3)]Man(b1-4)GlcNAc(b1-4)[Fuc(a1-6)]GlcNAc
# Outline: as §1
# [18] = biological target: Gal(b1-4)GlcNAc(b1-3)Gal(b1-4)GlcNAc(b1-3)Gal(b1-4)GlcNAc(b1-3)Gal(b1-4)GlcNAc(b1-3)Gal(b1-4)GlcNAc(b1-2)[Gal(b1-4)GlcNAc(b1-3)Gal(b1-4)GlcNAc(b1-3)Gal(b1-4)GlcNAc(b1-3)Gal(b1-4)GlcNAc(b1-3)Gal(b1-4)GlcNAc(b1-6)]Man(a1-6)[Gal(b1-4)GlcNAc(b1-3)Gal(b1-4)GlcNAc(b1-3)Gal(b1-4)GlcNAc(b1-3)Gal(b1-4)GlcNAc(b1-3)Gal(b1-4)GlcNAc(b1-2)Man(a1-3)]Man(b1-4)GlcNAc(b1-4)[Fuc(a1-6)]GlcNAc
# Outline: as §1
# Gal4S(b1-4)GlcNAc = biological target: Gal4S(b1-4)GlcNAc
# Outline: as §1
# GalNAc(b1-3)Gal = biological target: GalNAc(b1-3)Gal
# Outline: as §1
# GalNAc(b1-4)GlcNAc = biological target: GalNAc(b1-4)GlcNAc
# Outline: as §1
# GalNAc3S(b1-4)GlcNAc3S = biological target: GalNAc3S(b1-4)GlcNAc3S
# Outline: as §1
# GalNAc6S(b1-4)GlcNAc = biological target: GalNAc6S(b1-4)GlcNAc
# Outline: as §1
# [19] = biological target: GlcNAc(b1-3)Gal(b1-4)GlcNAc(b1-2)[GlcNAc(b1-3)Gal(b1-4)GlcNAc(b1-6)]Man(a1-6)[GlcNAc(b1-3)Gal(b1-4)GlcNAc(b1-2)Man(a1-3)]Man(b1-4)GlcNAc(b1-4)GlcNAc
# Outline: as §1
# [20] = biological target: GlcNAc(b1-3)Gal(b1-4)GlcNAc(b1-3)Gal(b1-4)GlcNAc(b1-2)Man(a1-3)[GlcNAc(b1-3)Gal(b1-4)GlcNAc(b1-3)Gal(b1-4)GlcNAc(b1-2)Man(a1-6)]Man(b1-4)GlcNAc(b1-4)[Fuc(a1-6)]GlcNAc
# Outline: as §1
# [21] = biological target: GlcNAc(b1-4)[GlcNAc(b1-6)]GalNAc
# Outline: as §1
binder,measurement,setting,value
B1,glycan array binding signal (z-score),[1],-0.406
same,glycan array binding signal (z-score),[2],0.568
same,glycan array binding signal (z-score),[3],-0.227
same,glycan array binding signal (z-score),[4],0.873
same,glycan array binding signal (z-score),Fuc(a1-2)Gal(b1-4)Glc,-0.387
same,glycan array binding signal (z-score),[5],-0.34
same,glycan array binding signal (z-score),[6],3.22
same,glycan array binding signal (z-score),[7],3.46
same,glycan array binding signal (z-score),[8],0.425
same,glycan array binding signal (z-score),[9],3.47
same,glycan array binding signal (z-score),[10],3.4
same,glycan array binding signal (z-score),Gal(a1-3)Gal,-0.427
same,glycan array binding signal (z-score),Gal(a1-4)Gal(b1-4)GlcNAc,-0.412
same,glycan array binding signal (z-score),Gal(b1-2)Gal,-0.312
same,glycan array binding signal (z-score),[11],-0.402
same,glycan array binding signal (z-score),[12],-0.399
same,glycan array binding signal (z-score),[13],-0.418
same,glycan array binding signal (z-score),[14],3.02
same,glycan array binding signal (z-score),[15],-0.372
same,glycan array binding signal (z-score),[16],-0.394
same,glycan array binding signal (z-score),[17],-0.418
same,glycan array binding signal (z-score),[18],-0.379
same,glycan array binding signal (z-score),Gal4S(b1-4)GlcNAc,-0.407
same,glycan array binding signal (z-score),GalNAc(b1-3)Gal,3.51
same,glycan array binding signal (z-score),GalNAc(b1-4)GlcNAc,3.5
same,glycan array binding signal (z-score),GalNAc3S(b1-4)GlcNAc3S,-0.428
same,glycan array binding signal (z-score),GalNAc6S(b1-4)GlcNAc,3.82
same,glycan array binding signal (z-score),[19],-0.07
same,glycan array binding signal (z-score),[20],-0.329
same,glycan array binding signal (z-score),[21],-0.393
